The text below walks through data of PubChem BioAssay.

The structures appear in SMILES notation. Several values for one entry are separate records, joined by “and”; a condition that tells them apart may be missing. Equal entries are not always repeated. Records with an inconclusive call do not appear. Activity calls are given as the source filed them.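 Rule for the calls, unless noted: active = thallium flux through the channel raised or lowered by more than 3 SD from vehicle-only wells, actives on both sides; inactive = the rest.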

Test [1] can be described thus: glutamate transport activators, MN-1 cells, MN-1 cell line (AID 1612).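 Note: tested at 1 µM final; 0% = mean of DMSO vehicle wells on each plate; positive means more glutamate uptake than control and negative means less.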 The settings on record: MN-1 motor neuron cells, stronger effect = higher value.
Test [2] is described as follows: 75Q-TubH aggregate inhibition, S. cerevisiae, yeast (AID 1616). The conditions noted are these: S. cerevisiae 75Q-TubH polyglutamine aggregation suppression; stronger effect = higher value.
Test [3] can be described thus: compounds altering viability of human ES cells (AID 493140; call rule not given here;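 note: cells exposed to compounds for four days before counting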). The conditions noted are these: human embryonic stem cell survival screen; stronger effect = higher value.
The nature of test [4]: modulation of C. elegans fzo-1 (AID 1259413; call rule not given here;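 note: fzo-1 mutant C. elegans worms in liquid wells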). The settings on record: C. elegans fzo-1 modulator screen, mean read-out; stronger effect = higher value.
Test [5] is described as follows: viability loss in pontine glioma line – cell-based, JHH-DIPG-1, MIPE4.0, CellTiter-Glo, qHTS, dose response (AID 1347062; cut-off not given, nearly all actives have AC50 up to about 27 µM;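 for AC50: cells exposed to compound for two days before readout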). The conditions noted are these: JHH-DIPG-1 viability, CellTiter-Glo ATP luminescence. In general terms: Cellular ATP, detected with luciferase, serves as a proxy for viable cell number.
The nature of test [6]: growth inhibition of DIPG cells – cell-based, MIPE4.0 library, CellTiter-Glo luminescence, qHTS (AID 1347066; cut-off not given, nearly all actives have AC50 up to about 30 µM;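 note: cells exposed to compound for 48 hours before readout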). The settings on record: SU-DIPG-VI viability, CellTiter-Glo ATP luminescence.
The subject of test [7] is F380Y. Nature of the test: BK channel mutant inhibitors and activators – cell-based, U2OS BacMam, thallium flux, beta subunits, selectivity assay, profiling panel (AID 1259406).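 Note: initial slope of Thallos dye fluorescence rise after thallium is added; log ratio against the mean of 0.3% DMSO vehicle wells on the same plate.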 The settings on record: U2OS BacMam BK variants, at 30 µM.
Test [8] has as its system F380Y/beta1. The test is described as above. The settings on record: U2OS BacMam BK variants, at 30 µM.
Test [9] concerns F380Y/beta2Delta. Described as above. The conditions noted are these: U2OS BacMam BK variants, at 30 µM.
For test [10], the system named is F380Y/beta4. The description is as above. The settings on record: U2OS BacMam BK variants, at 30 µM.
Test [11] concerns the target Calcium-activated potassium channel subunit alpha-1 (Homo sapiens) + Leucine-rich repeat-containing protein 26 (Homo sapiens) (UniProt Q12791+Q2I0M4). The description is as above. The conditions noted are these: U2OS BacMam BK variants, F380Y/Slo1WT/gamma1, at 30 µM.
Test [12] has as its system R275C. The description is as above. The settings on record: U2OS BacMam BK variants, at 30 µM.
Test [13] has as its system R275C/beta1. The description is as above. The conditions noted are these: U2OS BacMam BK variants, at 30 µM.
Test [14] deals with R275C/beta2Delta. The description is as above. The conditions noted are these: U2OS BacMam BK variants, at 30 µM.
In test [15] the test system is R275C/beta4. The description is as above. The settings on record: U2OS BacMam BK variants, at 30 µM.
For test [16], the system named is R275C/Slo1WT/beta2. The description is as above. The conditions noted are these: U2OS BacMam BK variants, at 30 µM.
A short description of test [17]: viability loss with induced miR-34 in A549 – imaging, A549 dox-inducible miR-34, nuclei and caspase counts, primary screen (AID 1347080;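 active = compounds whose cell count with miR-34 switched on is under 0.7 times the count with it off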). The conditions noted are these: A549 miR-34 inducible, Hoechst nuclei count, 48 h.
The nature of test [18]: growth inhibition, single agent or in combination, cell-based, chromothripsis tumors, cisplatin or BGB combos (AID 1671449; in the data active = inhibition above about 80%;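 note: cells exposed for 96 hours; 0% = vehicle DMSO and 100% = killing by high DMSO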). The conditions noted are these: LFS_MB_P medulloblastoma cells.
The nature of test [19]: growth inhibition, single agent and combos, cell-based, chromothripsis tumors, cisplatin or BGB combos (AID 1671450; in the data active = inhibition above about 80%;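 note: cells exposed to compound for four days; 0% = vehicle DMSO and 100% = cell killing by high DMSO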). The conditions noted are these: HDN33 neuroblastoma cells, stronger effect = higher value.
Test [20] can be described thus: growth inhibition, single agents and combos, HTB85, cell-based, BGB or cisplatin IC20 combos, synergistic combos for chromothripsis tumors (AID 1671453; in the data active = inhibition above about 80%;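 note: cells exposed for 96 hours before readout; 0% = vehicle DMSO and 100% = high DMSO killing control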). The conditions noted are these: HTB85 osteosarcoma cells, drug combinations, stronger effect = higher value.
Setting [21] is: stronger effect = lower value, cell number ratio, induced over uninduced.
Where [22] appears, read: measured here: relative caspase fold change +Dox/-Dox.
[23] abbreviates: measured here: total cells with miR-34 induction, stronger effect = lower value.
Setting [24] is: measured here: total cells without miR-34 induction.

Calcium-activated potassium channel subunit alpha-1 (Homo sapiens) + Leucine-rich repeat-containing protein 26 (Homo sapiens), sequence (Q2I0M4 whole entry, looked up, one chain of several): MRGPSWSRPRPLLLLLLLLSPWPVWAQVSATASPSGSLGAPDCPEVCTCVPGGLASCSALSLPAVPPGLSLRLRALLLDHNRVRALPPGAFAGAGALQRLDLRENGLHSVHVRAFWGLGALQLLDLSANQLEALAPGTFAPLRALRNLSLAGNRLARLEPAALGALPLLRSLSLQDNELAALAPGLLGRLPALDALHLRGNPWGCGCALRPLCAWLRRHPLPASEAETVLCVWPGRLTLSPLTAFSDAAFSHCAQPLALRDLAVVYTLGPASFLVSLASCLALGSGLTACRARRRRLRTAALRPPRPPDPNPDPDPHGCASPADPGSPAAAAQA

As a reminder, the AC50 is the concentration at which the activity in the assay is half-maximal. For the molecule `CCC1(c2ccccc2)C(=O)NCNC1=O`, the glutamate uptake change in test [1] was -24.4%. Moreover, the aggregation suppression score in test [2] turned out to be 1.22. Besides, the survival in test [3] is 5.92 (inactive). Besides, the mean signal in [4] was 235 (inactive). Moreover, the concentration at half-maximal activity (AC50) in [5] was 8.33 µM (active). For the same molecule, in test [6], the call was inactive. Further, the log fold change Tl+ flux in [7] was -0.0227 (inactive); in test [8] it was 0.00204 (inactive); in test [9], -0.0144 (inactive); in test [10], 0.00245 (inactive); in test [11], 0.023 (inactive); in test [12], -0.0184 (inactive). The log fold change Tl+ flux in test [13] was -0.0109 (inactive); in test [14], -0.0215 (inactive); in test [15] it was 0.0127 (inactive); in test [16], -0.0237 (inactive).

For the molecule `CCCCCN=C(N)N/N=C/c1c[nH]c2ccc(OC)cc12`, the mean signal in test [4] was 250 (inactive). The molecule was called inactive in test [6].

Consider `c1ccc([C@H]2CN3CCSC3=N2)cc1`, for which the glutamate uptake change in test [1] was determined as 4.54%. In addition, in test [2], the aggregation suppression score is 1.54. For the same molecule, in test [3], the survival is 17.8 (inactive) and 98.4 (inactive). In test [5], the call was inactive.

With `CCN(CCO)CCCC(C)Nc1ccnc2cc(Cl)ccc12` (centres undefined), in test [1], the glutamate uptake change is 0%. Moreover, in test [2], the aggregation suppression score turned out to be 1.3. In addition, the call in test [5] and in test [6] was inactive. Also, the fold change in [17] (setting [21]) is 0.835 (inactive); in [17] (setting [22]), 5.27. For the same molecule, the values for the cell count in [17] (setting [23]) and in test [17] (setting [24]) were 11300 and 13500, respectively.

Regarding `CC(C)NCC(O)c1ccc(O)c(O)c1` (centres undefined), the glutamate uptake change in test [1] is -0.29%. The aggregation suppression score in [2] was found to be 1.28. Moreover, the survival in test [3] was 4.58 (inactive) and 3.08 (inactive). For the same molecule, in test [4], the mean signal was 227 (inactive). Further, in test [5], the AC50 was 1.48 µM (active). Moreover, the molecule was called inactive in test [6]. In addition, the log fold change Tl+ flux in test [7] is 0.0351 (inactive); in test [8], 0.0171 (inactive); in test [9], 0.061 (inactive); in test [10], 0.0647 (inactive); in test [11] it was -0.00786 (inactive); in test [12], 0.0272 (inactive). In addition, the log fold change Tl+ flux in test [13] is -0.0419 (inactive); in [14], 0.00121 (inactive); in test [15] it was 0.0195 (inactive); in test [16], -0.00526 (inactive).

The inhibition is the relative decrease from the control value, in per cent. With `Nc1nc2c(ncn2COCCO)c(=O)[nH]1`, the glutamate uptake change in test [1] came to 13.5%. The molecule also yielded an aggregation suppression score in [2] of 1.27. Moreover, in [3], the survival is 18.2 (inactive). In [4], the mean signal is 281 (inactive). For the same molecule, in test [5], the result was inactive. For the same molecule, the inhibition was -27.5% (inactive) and -23.8% (inactive) in [18] (at 0.5 µM, stronger effect = higher value); -0.211% and -20% in test [18] (measured here: combination with BGB IC20, at 0.005 µM); -37.2% and -37.3% in test [18] (measured here: combination with BGB IC40, at 0.005 µM); -22.3% and -50.5% in test [18] (measured here: combination with BGB IC40, at 0.05 µM); -35.1% and -39.9% in test [18] (measured here: combination with cisplatin, at 0.5 µM, stronger effect = higher value); -19.1% and -38.4% in [18] (measured here: combination with cisplatin, at 5 µM, stronger effect = higher value). Also, the inhibition in test [19] (BGB combo, at 5 µM) is -39.6% and -25.3%; in test [19] (at 0.5 µM), -44.3% (inactive) and -13.8% (inactive); in test [19] (cisplatin combo, at 5 µM), -30.4% and 3.02%; in test [19] (measured here: with BGB IC20 combination, at 0.5 µM), -44% and -16%; in test [19] (measured here: with cisplatin IC20 combination, at 0.5 µM), -44.9% and -2.15%; in test [19] (single agent, at 5 µM), -49.5% and 10.3%. Further, the inhibition in [20] (at 0.5 µM) was -30.1% (inactive) and -6.85% (inactive); in [20] (measured here: with BGB IC20, at 0.5 µM) it was -40.8% and -11.5%; in [20] (measured here: with BGB IC20, at 5 µM) it was -33.7% and -9.07%; in test [20] (measured here: with cisplatin IC20, at 0.5 µM), -27.1% and -11.3%; in test [20] (measured here: with cisplatin IC20, at 5 µM) it was -43.1% and -41.4%; in test [20] (single agent, at 5 µM), -42.6% and 2.37%. The log fold change Tl+ flux in [7] is 0.00551 (inactive); in test [8], -0.0568 (inactive); in test [9], 0.0127 (inactive); in test [10] it was -0.0606 (inactive); in test [11], -0.0276 (inactive); in [12], -0.024 (inactive). Besides, the log fold change Tl+ flux is -0.0244 (inactive) in test [13], -0.00892 (inactive) in [14], 0.0324 (inactive) in test [15] and 0.0456 (inactive) in test [16].

With `CCOC(=O)[C@H](CCc1ccccc1)N[C@H]1CCc2ccccc2N(CC(=O)O)C1=O`, in [4], the mean signal is 261 (inactive). Moreover, in test [5], the AC50 is 16.6 µM (active). Moreover, the fold change in test [17] (setting [21]) is 0.89 (inactive) and 0.936 (inactive); in test [17] (setting [22]) it was 2.29 and 1.38. The cell count is 9000 and 10300 in [17] (setting [23]); 10100 and 11000 in [17] (setting [24]). Also, the log fold change Tl+ flux was -0.0356 (inactive) in test [7]; 0.0148 (inactive) in test [8]; -0.052 (inactive) in test [9]; 0.0138 (inactive) in test [10]; 0.0131 (inactive) in [11]; 0.0199 (inactive) in [12]. Also, the log fold change Tl+ flux in test [13] was -0.0262 (inactive); in [14], 0.041 (inactive); in test [15], -0.0252 (inactive); in test [16] it was -0.00529 (inactive).

Regarding `CC[C@H](C)C(=O)O[C@H]1C[C@@H](C)C=C2C=C[C@H](C)[C@H](CC[C@@H]3C[C@@H](O)CC(=O)O3)[C@H]21`, in test [1], the glutamate uptake change is -19%. Besides, the aggregation suppression score in test [2] turned out to be 0.603. In addition, in test [3], the survival was 2.08 (inactive). The mean signal in test [4] is 253 (inactive). Besides, in test [6], the molecule was classed as inactive. Besides, the log fold change Tl+ flux in test [7] is 0.184 (active); in test [8], 0.00194 (inactive); in test [9], 0.0899 (active); in test [10], -0.0805 (inactive); in test [11], 0.025 (inactive); in test [12], -0.0727 (inactive). The log fold change Tl+ flux is 0.0657 (inactive) in test [13], 0.0172 (inactive) in [14], 0.0477 (inactive) in test [15] and -0.0508 (inactive) in test [16].

For the molecule `c1ccc(CC2=NCCN2)cc1`, the glutamate uptake change in [1] turned out to be 1.58%. The aggregation suppression score in test [2] is 1.3. The survival in test [3] is 21.6 (inactive). Also, the mean signal in [4] was 271 (inactive). Further, the log fold change Tl+ flux is 0.00977 (inactive) in test [7]; 0.0105 (inactive) in test [8]; -0.0174 (inactive) in test [9]; -0.03 (inactive) in test [10]; -0.0313 (inactive) in test [11]; -0.0482 (inactive) in test [12]. Further, the log fold change Tl+ flux in [13] is 0.0322 (inactive); in test [14], -0.00877 (inactive); in [15], 0.0215 (inactive); in test [16] it was 0.0521 (inactive).
